Our source for the Percent Effect values is ChEMBL document CHEMBL3988442, “University of Dundee, Small-Polar-MMV Screening Library” (2021).

The target of this experiment is AMP-activated protein kinase, AMPK (Homo sapiens) (UniProt P54646+O43741+P54619+Q9UGJ0+Q9Y478+Q13131+Q9UGI9). As to the kind of experiment: AMP-dependent Kinase enzyme assay. An in vitro enzyme assay that detects ADP turnover that is directly proportional to AMPK activity. This uses naive AMPK that is activated during the assay with MK-8722. Conditions: 30 µM. It is filed as functional. On the set-up: scale not given: direction of the effect not stated beside the values.
For the compound `CC(=O)N1CCCN(Cc2csc(-c3ncccn3)n2)CC1`, the Percent Effect was -3.37%.

Consider `O=C(NCCc1ccn(-c2ccccc2)n1)N1CCC1`, for which the Percent Effect is -0.615%.

In the case of `O=C(NC1CC1)[C@H]1C[C@@H]2CCN(CCc3ccccc3)C[C@H]2O1`, the Percent Effect is 9.4%.

Turning to `CC1c2ncc(CN3CCN(C)CC3)n2CCN1CC1CC1` (stereo not given), the Percent Effect is -6.67%.

As to `O=S(=O)(c1cccs1)N1CC[C@H](O)[C@@H]1Cc1ccncc1`, the Percent Effect amounted to 9.88%.

For `COCc1nc2cc(NCc3ccncc3)ccc2o1`, the Percent Effect is -108%.

For the compound `CCn1cc(CN(C)C(=O)c2cccc(CCC(C)(C)O)c2)cn1`, the Percent Effect was -1.82%.

Take `COCCCNC(=O)CCn1nc(C)c2ccccc21`: the Percent Effect is 0.569%.

Regarding `CCc1nc(CN2CCCC(NCc3ccc(C(N)=O)cc3)C2)no1` (stereo not given), the Percent Effect was -1.56%.

On to `CCS(=O)(=O)N1CCO[C@H]2[C@H](OCCCn3cccn3)CC[C@@H]21`, for which the Percent Effect was -2.06%.

With `Cc1nccn1C1CCCN(C(=O)c2ccc3c(c2)COC3)C1` (stereo not given), the Percent Effect is -1%.

On to `Cc1cc(C)n(-c2ccc(CNCc3ccc(OC(C)C)cc3)cn2)n1`, for which the Percent Effect is -0.778%.

With `CCc1nc(C2CCCN2Cc2nc3ccccc3o2)no1` (stereo not given), the Percent Effect is 6.37%.

Turning to `CC(C)N1CCC(Cc2cc(-c3ccccc3C(=O)O)ncn2)CC1`, the Percent Effect stood at 4.35%.

Take `CC(=O)c1cccc(OCCCC(=O)NCC2CCCN2C)c1` (stereo not given): the Percent Effect is -2.69%.

In the case of `CN1C(=O)C[C@@H]2[C@@H]1CCN2C(=O)c1ccc[nH]1`, the Percent Effect was found to be 1.46%.

With `Cc1cc(C)n(-c2cncc(N3CCN(C(=O)C(C)(C)C)CC3)n2)n1`, the Percent Effect came to 10.4%.

As for `C1CCCN(c2nc(C3CC3)ns2)CC1`, the Percent Effect is -19.9%.

Turning to `Cn1cnnc1S(=O)(=O)C1CCN(S(=O)(=O)C2CC2)CC1`, the Percent Effect was 14.5%.

Regarding `O=C(O)c1ccc(S(=O)(=O)Nc2ccc(Cl)c(F)c2)c(F)c1`, the Percent Effect is -7.96%.
